This is part of a sample that, as a whole, favours compounds with a hit. Of some 83,000 tested, about 20% had one in any assay.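 Activity criterion: percent growth below 10, measured after cells in 96-well plates were exposed to a single compound concentration for 48 hours.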 Unmarked numbers belong to inactive results. Calls of active or inactive are those of the source.
Tested on: CAKI-1 renal
Test: NCI-60 one-dose screen, 48 h (100 = growth as untreated, 0 = no growth, -100 = all killed)
Conditions: 10 µM unless noted

| Structure (SMILES) | growth |
| --- | --- |
| Fc1ccc(C2CC(c3cccc(Nc4ccncc4)c3)=NN2c2ccccc2)cc1 (stereo unspecified) | 48.1% |
| COc1ccc2c(c1)OC1=C(C(=O)OC1)C2c1cc(OC)c(OC)c(OC)c1 (stereo unspecified) | 55.6% |
| COc1ccncc1C#Cc1cncc(C(=O)Nc2ccc(CN3CCN(C)CC3)c(C(F)(F)F)c2)c1 | 15.4% |
| Clc1cc(Cl)cc(N2N=C(c3cccc(Nc4ccncc4)c3)CC2c2ccc(Br)cc2)c1 (stereo unspecified) | 48.2% |
| CN1CCN(C(=O)[C@]2(C)CC[C@]3(C)CC[C@]4(C)C(=CC(=O)[C@@H]5[C@@]6(C)CCC(=O)NC(C)(C)[C@@H]6CC[C@]54C)[C@@H]3C2)CC1 | 95.8% |
| COc1ccc(-c2nc(SCC(C)C)nc(N/N=C(/C)c3ccc(OC)c(OC)c3)c2C#N)cc1 | 86% |
| CC(=O)NCCCS(=O)(=O)O | 88.5% |
| COc1cc2nc(-c3ccc(C#N)cc3)[nH]c(=O)c2cc1OC | 92% |
| O=C1Nc2c(ccc(Cl)c2Cl)/C1=C/c1ccccn1 | -1.32% (active) |
| CN1CCN(c2ccc(NC3=C(Cl)C(=O)c4ncccc4C3=O)cc2C#N)CC1 | 0.744% (active) |
| COc1ccc(NS(=O)(=O)c2ccc(C)cc2)c([N+](=O)[O-])c1 | 98.2% |
| Cc1ccc(C2CC(c3cccc(Nc4ccncc4)c3)=NN2c2ccccc2)cc1 (stereo unspecified) | -94.6% (active) |
| COc1cc(-c2nc3occn3c2-c2ccnc(NCCNS(=O)(=O)c3ccc(Cl)cc3)n2)ccc1F | 60.9% |
| C[C@]12CCc3nc(Nc4cccc(O)c4)sc3C1=CC[C@@H]1[C@@H]2CC[C@]2(C)/C(=N\NC(N)=S)CC[C@@H]12 | 36.4% |
| CCN(CC)CCCC(C)Nc1cc(-c2cccc(OC(F)(F)F)c2)nc2ccc(N3CCCC3)cc12 (stereo unspecified) | -53% (active) |
| Nc1nnc2cc(Cl)ccc2n1 | 112% |
| OC1(c2ccc(Cl)c(C(F)(F)F)c2)CCN(CCCC(c2ccc(F)cc2)c2ccc(F)cc2)CC1 | -68.7% (active) |
| Clc1ccc(N2N=C(c3cccc(Nc4ccncc4)c3)CC2c2ccccc2)cc1 (stereo unspecified) | 76.2% |
| CC1=NNC(=O)C1CCC(=O)N/N=C(\C)c1ccc2ccccc2c1 (stereo unspecified) | 107% |
| COc1c(Cl)cc(Cl)c2ccc(C=C3C(=O)N(C)C(=O)N(C)C3=O)nc12 | 95.3% |
| Cn1c(COC(=O)NCCN2CCOCC2)nc2c(N3CCOCC3)nc(-c3ccccc3)nc21 | -94.8% (active) |
| COc1ccc(C(O)c2cc3c(N)c(C(=O)Nc4ccc(Br)cc4)sc3nc2C)cc1 (stereo unspecified) | 32.5% |
| O=c1[nH]c2c(s1)CCCC2CN1CCCCC1 (stereo unspecified) | 99% |

Tested on: A498 renal
Test: as above
Conditions: 10 µM unless noted

| Structure (SMILES) | growth |
| --- | --- |
| O=C(Nc1ccc(Cl)cc1)Nc1ccc(Cl)c(Cl)c1 | 11.4% |
| CC(C)Cc1ccc(C(C)C(=O)NCc2ccc(Cn3c(=O)sn(-c4ccc(Cl)cc4)c3=O)cc2)cc1 (stereo unspecified) | 95% |
| COc1ccc(/C=N/NC(=O)c2cccc3cc[nH]c23)cc1O | 74.5% |
| COc1cc(NCC(O)CN(CC(C)C)C2CCCC2)c2ncccc2c1 (stereo unspecified) | 71.5% |
| COc1cccc(CCC(=O)c2cc3c(N)c(C(=O)Nc4ccccc4)sc3nc2C)c1 | 9.88% (active) |
| CN1CCN(CCCNc2nccc(-c3c(-c4ccc(F)c(O)c4)nc4sccn34)n2)S1(=O)=O | 134% |
| COc1ccccc1Nc1cc(O)c2c(=O)cc(-c3ccccc3)oc2c1 | 11.6% |
| C[C@@H]1CN(Cc2ccc(/C=C/c3n[nH]c4ccc5nc(-c6cn[nH]c6C(F)(F)F)c6c(c5c34)CCCC6)cc2)C[C@H](C)O1 | 3.16% (active) |
| COc1ccc(-c2ncc(-c3ccccc3)[nH]2)cc1OC | 89.2% |
| CCOC(=O)c1ccc(Nc2ccnc(SCC(=O)c3ccc(C#N)cc3)n2)cc1 | 50.2% |
| CCCCCCCCCCCCCCCCCCOc1ccccc1N | 61.8% |
| COc1ccc(C2CC(c3cccc(Nc4ccncc4)c3)=NN2c2ccc(Cl)cc2)cc1 (stereo unspecified) | 70.1% |
| O=C(Nc1ccccc1)Oc1ccccc1-c1ccccc1 | 75.3% |
| Clc1ccc(C2CC(c3cccc(Nc4ccncc4)c3)=NN2c2ccc(Cl)cc2)cc1 (stereo unspecified) | 72.1% |
| Clc1ccc(N2N=C(c3cccc(Nc4ccncc4)c3)CC2c2ccc(Br)cc2)cc1 (stereo unspecified) | 71.6% |
| Fc1ccc(C2CC(c3cccc(Nc4ccncc4)c3)=NN2c2ccccc2)cc1 (stereo unspecified) | 85.2% |
| COc1ccc2c(c1)OC1=C(C(=O)OC1)C2c1cc(OC)c(OC)c(OC)c1 (stereo unspecified) | -1.39% (active) |
| COc1ccncc1C#Cc1cncc(C(=O)Nc2ccc(CN3CCN(C)CC3)c(C(F)(F)F)c2)c1 | 28.9% |
| Clc1cc(Cl)cc(N2N=C(c3cccc(Nc4ccncc4)c3)CC2c2ccc(Br)cc2)c1 (stereo unspecified) | 88.8% |

| Structure (SMILES) | growth |
| --- | --- |
| CN1CCN(C(=O)[C@]2(C)CC[C@]3(C)CC[C@]4(C)C(=CC(=O)[C@@H]5[C@@]6(C)CCC(=O)NC(C)(C)[C@@H]6CC[C@]54C)[C@@H]3C2)CC1 | 102% |
| COc1ccc(-c2nc(SCC(C)C)nc(N/N=C(/C)c3ccc(OC)c(OC)c3)c2C#N)cc1 | 67.9% |
| CC(=O)NCCCS(=O)(=O)O | 93.4% |
| COc1cc2nc(-c3ccc(C#N)cc3)[nH]c(=O)c2cc1OC | 120% |
| O=C1Nc2c(ccc(Cl)c2Cl)/C1=C/c1ccccn1 | 110% |
| CN1CCN(c2ccc(NC3=C(Cl)C(=O)c4ncccc4C3=O)cc2C#N)CC1 | 79.7% |
| COc1ccc(NS(=O)(=O)c2ccc(C)cc2)c([N+](=O)[O-])c1 | 80% |
| Cc1ccc(C2CC(c3cccc(Nc4ccncc4)c3)=NN2c2ccccc2)cc1 (stereo unspecified) | 30.7% |
| COc1cc(-c2nc3occn3c2-c2ccnc(NCCNS(=O)(=O)c3ccc(Cl)cc3)n2)ccc1F | 62.3% |
| C[C@]12CCc3nc(Nc4cccc(O)c4)sc3C1=CC[C@@H]1[C@@H]2CC[C@]2(C)/C(=N\NC(N)=S)CC[C@@H]12 | 97.5% |
| CCN(CC)CCCC(C)Nc1cc(-c2cccc(OC(F)(F)F)c2)nc2ccc(N3CCCC3)cc12 (stereo unspecified) | 29.4% |
| Nc1nnc2cc(Cl)ccc2n1 | 54% |
| OC1(c2ccc(Cl)c(C(F)(F)F)c2)CCN(CCCC(c2ccc(F)cc2)c2ccc(F)cc2)CC1 | -92.5% (active) |
| Clc1ccc(N2N=C(c3cccc(Nc4ccncc4)c3)CC2c2ccccc2)cc1 (stereo unspecified) | 84.5% |
| CC1=NNC(=O)C1CCC(=O)N/N=C(\C)c1ccc2ccccc2c1 (stereo unspecified) | 110% |
| COc1c(Cl)cc(Cl)c2ccc(C=C3C(=O)N(C)C(=O)N(C)C3=O)nc12 | 96.8% |
| Cn1c(COC(=O)NCCN2CCOCC2)nc2c(N3CCOCC3)nc(-c3ccccc3)nc21 | 30.7% |
| COc1ccc(C(O)c2cc3c(N)c(C(=O)Nc4ccc(Br)cc4)sc3nc2C)cc1 (stereo unspecified) | -1.93% (active) |
| O=c1[nH]c2c(s1)CCCC2CN1CCCCC1 (stereo unspecified) | 95.8% |

Source: PubChem BioAssay (NCI)
